Measured values reported in PubChem BioAssay AID504329 (Southern Research Specialized Biocontainment Screening …, 2011).
Among all 340,000 compounds or so, about 1,000 (0.29%) were called active. Cut-off read from the data, not from the text of the source: inconclusive = inhibition above about 27% without an active follow-up result; inactive = below that. Not all results are given here. Measured potencies and affinities stand elsewhere.

experiment: H1N1 influenza NS1A inhibitors, functional cell based assay (AID 504329); conditions: percent inhibition, at 12.5 µM, stronger effect = higher value

Compound	inhibition
CCOC(=O)CC(=O)CSc1nc(C)nc2c1oc1ccccc12	2.82% (inactive)
O=C(NCCCN1CCOCC1)C(=O)NCC1OCCCN1S(=O)(=O)c1cc(F)ccc1F (configuration not stated)	-1.53% (inactive)
COC(=O)c1cc(C)sc1NC(=S)N1CCN(CCc2ccccc2)CC1	4.17% (inactive)
CCN1CCN(c2ccc(NC(=O)c3ccc4c(c3)OCCO4)cc2C)CC1	-4.06% (inactive)
COc1cccc(CCc2nc3ccccc3c(=O)n2N)c1	-4.28% (inactive)
COc1ccc(S(=O)(=O)n2nc(-c3ccc(Cl)cc3)cc2N)cc1	2.77% (inactive)
CCN(CC(=O)Nc1c(F)cccc1F)C(=O)c1cc([N+](=O)[O-])ccc1N1CCOCC1	-7.79% (inactive)
Cc1cc(C)nc(NS(=O)(=O)c2ccc(NC(=S)NC(=O)C3CCCC3)cc2)n1	-7.03% (inactive)
COC(=O)c1ccccc1NC(=O)N1CCN(c2ccc(OC)cc2)CC1	12% (inactive)
COc1cc(-c2cc(C(=O)OCC(=O)NC3CC3)c3ccccc3n2)cc(OC)c1OC	-4.4% (inactive)
COc1ccc(C(=O)Nc2cnn(Cc3c(F)cccc3Cl)c2)cc1OC	-4.35% (inactive)
O=C(N[C@H]1CP(=O)(Oc2ccccc2)O[C@H](COCc2ccccc2)[C@H]1O)C(Cl)(Cl)Cl (some centres not stated)	-20.9% (inactive)
CCOC(=O)c1cnc2ccc(C)cc2c1NCCN1CCOCC1	-11.3% (inactive)
CCOC(=O)c1ccc2ncc(C(=O)OCC)c(Nc3ccc(N4CCOCC4)cc3)c2c1	28.6% (inactive)
O=c1[nH]c(=S)[nH]cc1Oc1ccccc1	-0.47% (inactive)
CC(=O)N1c2ccc(S(=O)(=O)N3CCCC(C(=O)Nc4ccc(F)cc4)C3)cc2CC1C (configuration not stated)	1.22% (inactive)
CC1CCN(C2CCN(S(=O)(=O)c3ccc(F)cc3)CC2)CC1	-14.4% (inactive)
Cc1n[nH]c(=S)n(/N=C/c2cccs2)c1=O	-10.9% (inactive)
COc1ccccc1OCC(=O)Nn1c(=S)[nH]c2ncccc2c1=O	-1.5% (inactive)
Cc1nn2c(=S)[nH]nc2[nH]c1=O	5.07% (inactive)
CNCC(=O)Nc1c(C)n[nH]c1C	-3.79% (inactive)
COc1cc(C)ccc1OCC(=O)NC1CCCCCC1	-0.58% (inactive)
CCC(C)NC(=O)COCc1cc(-c2ccc3c(c2)OCO3)on1 (configuration not stated)	-7.2% (inactive)

Compound	inhibition
COc1ccc(-c2sc3cc4c(cc3c2-c2ccc3c(c2)OCCO3)OCO4)cc1	-11.4% (inactive)
ClCC1CSC(=NC23CC4CC(CC(C4)C2)C3)O1 (configuration not stated)	-6.27% (inactive)
C1=CC2=NC34CCCCC3CC3=C(CCCC3)N4C2=CC1=NC1CCCCC1 (configuration not stated)	4.56% (inactive)
N#CC(C#N)=c1ccc2c(c1)N1C(c3ccccc3)=CC(c3ccccc3)C3CCCCC31N=2 (configuration not stated)	-4.24% (inactive)
C=CCN(c1ccccc1)S(=O)(=O)c1cccc(C(=O)NCC(c2ccc(OC)cc2)N2CCCCC2)c1 (configuration not stated)	3.3% (inactive)
Cc1ccc(NC(=S)NNc2ccc([N+](=O)[O-])cc2S(=O)(=O)Nc2ccccc2C(=O)O)cc1C	26.1% (inactive)
CSc1ccc(C=NNc2ccc(S(=O)(=O)Nc3ccccc3C(=O)O)cc2[N+](=O)[O-])cc1	3.57% (inactive)
CC(=O)Nc1ccc(C=NNc2ccc(S(=O)(=O)Nc3ccccc3C(=O)O)cc2[N+](=O)[O-])cc1	15.1% (inactive)
COc1ccccc1NS(=O)(=O)c1ccc(N/N=C/c2c(C)nn(-c3ccccc3)c2N2CCCC2)c([N+](=O)[O-])c1	8.44% (inactive)
COc1cc(C=NNc2ccc(S(=O)(=O)Nc3ccccc3C(=O)O)cc2[N+](=O)[O-])ccc1O	14.4% (inactive)
COc1ccc(C=NNc2ccc(S(=O)(=O)Nc3ccccc3C(=O)O)cc2[N+](=O)[O-])c(OC)c1	20.4% (inactive)
COC(=O)Nc1ccc(S(=O)(=O)N2CCC(C(=O)N3CCCCC3C)CC2)cc1 (configuration not stated)	-11.1% (inactive)
COc1ccccc1NS(=O)(=O)c1cc(C(=O)NCC(C)(C)N2CCOCC2)ccc1C	-2.2% (inactive)
CCOc1ccc(CN(CC)C(=O)Cc2c[nH]c3ccccc23)cc1OC	-0.83% (inactive)
O=C(O)[C@H](Cc1ccccc1)N1C(=O)c2ccncc2C1=O	-6.13% (inactive)
CC(=O)c1c(C)[nH]c(C(=O)OCC(=O)NCc2ccc3c(c2)OCO3)c1C	-0.39% (inactive)
O=C(O)CNC(=O)CC1S/C(=N/N=C2/NC(=O)CS2)NC1=O (configuration not stated)	16.4% (inactive)
NC(=O)NC(=O)CC1S/C(=N/N=C2/NC(=O)CS2)NC1=O (configuration not stated)	5.04% (inactive)
NC1=NC(=O)C(CC(=O)NCc2ccccc2)S1 (configuration not stated)	2.63% (inactive)
CCN=C1SC(CC(=O)NC(N)=O)C(=O)N1CC (configuration not stated)	0.98% (inactive)
CCN(CC)CCOc1ccccc1C(C)=O	-6.91% (inactive)
COc1ccc(CNC(=O)C(C)Sc2ccc(S(=O)(=O)N3CCOCC3)cn2)cc1 (configuration not stated)	-8.84% (inactive)
CN(C)C(=O)C(OC(=O)c1ccc2c(c1)CCCC2)c1ccccc1 (configuration not stated)	-4.12% (inactive)

Compound	inhibition
CC(=O)Nc1ccc(OCc2ccccc2)cc1[N+](=O)[O-]	-2.5% (inactive)
Nc1cc([N+](=O)[O-])ccc1OCc1ccccc1	-17.4% (inactive)
S=C(Nc1ccc(Cl)cc1)Nc1ccc2c(c1)OCCO2	-3.12% (inactive)
COc1ccc(OC)c(S(=O)(=O)Nc2c(C)cccc2C)c1	-4.66% (inactive)
CC(=O)N(Cc1ccc(F)cc1)c1cccc(C)c1C	5.28% (inactive)
CCCNC1=C(N(C(C)=O)c2cccc(F)c2)C(=O)c2ccccc2C1=O	-1.3% (inactive)
O=C1C(Cl)=C(NCCc2ccccc2)C(=O)c2ccccc21	28.7% (inactive)
CN(CC(=O)NCCc1ccc(F)cc1)Cc1ccccc1	0.42% (inactive)
O=C1C=C(Nc2ccc(Cl)cc2)CC(c2ccccc2)C1 (configuration not stated)	1.69% (inactive)
CC(C)CCN1C(Nc2ccccc2)=NC[C@@H]1Cc1ccccc1	-9.63% (inactive)
COC(=O)c1cc2ccccn2c2c(C(=O)OC)c(C(=O)OC)cc1-2	16.8% (inactive)
COC(=O)c1cc2c(-c3ccccc3)c(C)c3ccccn3c-2c1C(=O)OC	26.4% (inactive)
CC(=O)NC1c2ccccc2C(=O)N1Cc1ccccc1 (configuration not stated)	-3.85% (inactive)
O=[N+]([O-])c1ccc(/C=N/Nc2nc(NCc3ccccc3)nc(N3CCOCC3)n2)cc1	-9.38% (inactive)
O=[N+]([O-])c1cccc(/C=N/Nc2nc(NCc3ccccc3)nc(N3CCOCC3)n2)c1	0.07% (inactive)
COc1ccc(NC(=O)[C@H](CCS(C)(=O)=O)N2Cc3ccccc3C2=O)c(OC)c1	28.3% (inactive)
C[C@H](OC(=O)c1[nH]cnc1C(=O)N1CCN(C(=O)OC(C)(C)C)CC1)c1ccccc1	-7.71% (inactive)
CC1=NN(c2ccc(Cl)c(C(=O)O)c2)C(=O)/C1=C\c1ccc(-c2ccc(C(=O)O)cc2)o1	19.4% (inactive)
CC1=NN(c2ccc(C(=O)O)cc2)C(=O)/C1=C/c1ccc(-c2ccccc2F)o1	23.6% (inactive)
CC(=O)Nc1ccc(S(=O)(=O)N2CCC3(CC2)OCCO3)cc1	4.94% (inactive)
COC(=O)c1ccc2c(c1)C(C)(C)C(/C=C/c1ccc(OC)c(OC)c1OC)=[N+]2C	4.08% (inactive)
COC(=O)c1ccc(O)cc1	-1.72% (inactive)
COC(=O)c1ccc2nc(C)c(C)nc2c1	-1.98% (inactive)

Compound	inhibition
COC(=O)c1ccc2c(c1)C(=O)/C(=C/c1ccc(O)cc1)O2	-8.68% (inactive)
CNC(=O)c1c(C)noc1C	-6.29% (inactive)
Clc1ccc(SCc2cc(Cl)nc(-c3ccccc3)n2)cc1	3.7% (inactive)
Clc1ccc(SCc2cc(N3CCOCC3)nc(-c3ccccn3)n2)cc1	-0.35% (inactive)
COc1ccccc1N/C=C(\C#N)c1nc2ccccc2[nH]1	10.7% (inactive)
COc1ccc(N/N=C(/N=Nc2nc(C)cc(=O)[nH]2)c2ccccc2)cc1	26.3% (inactive)
O=C(/C(=N\Nc1ccc(Br)cc1)Sc1nnnn1-c1ccccc1)c1ccccc1	4.24% (inactive)
Cc1cc(=O)[nH]c(N=N/C(=N/Nc2ccc(O)cc2)c2ccccc2)n1	13.6% (inactive)
C/C(=N\Nc1ccc(C(=O)O)cc1)c1ccc(Br)cc1	-17.3% (inactive)
COc1ccc(S(=O)(=O)N2CCOC2CNC(=O)C(=O)NCCc2ccccc2)cc1OC (configuration not stated)	2.48% (inactive)
Cc1ccc(C)n1-n1cnc2sc3c(c2c1=O)CCC3	0.86% (inactive)
COc1ccccc1C(CNC(=O)c1ccc(S(=O)(=O)N2CCCCC2)cc1)N(C)C (configuration not stated)	-6.72% (inactive)
O=C(O)C(Cc1ccccc1)N=C(NS(=O)(=O)c1ccccc1)c1ccccc1 (configuration not stated)	-1.07% (inactive)
Cc1ccc(C)c(S(=O)(=O)N2CCN(Cc3ccc(O)c4ncccc34)CC2)c1	-17.5% (inactive)
CCOC(=O)C1CCN(Cc2c(O)ccc3ccccc23)CC1	-4.79% (inactive)
Cc1ccc(NCc2ccc(O)c3ncccc23)cc1C	-2.65% (inactive)
CCOC(=O)C1CCN(Cc2ccc(OC)c(C)c2OC)CC1	0.38% (inactive)
OC1(C#CCN2CCCC2)CCCCC1	-3.16% (inactive)
Cc1ccc(F)cc1NC(=O)CSc1nnc(CNC(=O)c2ccco2)n1C	-10.7% (inactive)
N#CC(C#N)=C1NC(N)=C(C#N)C(c2ccccc2)=C1C#N	-3.59% (inactive)
CCc1cccc(OCC(=O)N(C)CC(=O)Nc2cccc(F)c2)c1	-9.68% (inactive)
CCOc1ccc(NC(=O)N(CCN2CCOCC2)Cc2ccc3c(c2)CCCN3CC)cc1	16.9% (inactive)
CCN1CCCc2cc(CN(CCN3CCOCC3)C(=O)Nc3ccc(C)c(C)c3)ccc21	22.9% (inactive)
